Assay outcomes as filed in PubChem BioAssay.
KB-V1 MDR tox: KB-V1 MDR subline cytotoxicity; KB-V1 MDR cells viability, CellTiter-Glo, 72 h; Potency, µM (doses to about 46.1 µM), actives largely listed as cytotoxic; 400,000 compounds, 3.4% hits; note: nearly all actives have a fitted effect of over 60% in size
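Drug-selected KB-V1 cells, grown in DMEM lacking phenol red with 10% FBS, receive compound titrations; after three days at 37 degrees C, surviving cell ATP is quantified by CellTiter-Glo luminescence and responses normalized and curve-fitted.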
TDP1 cell CPT: growth inhibition of DT40 Tdp1-/-;hTDP1 cells with camptothecin (screen for TDP1 inhibitors). chicken DT40 Tdp1-/-;hTDP1 cells + 20 nM CPT, ATP luminescence, 48 h. Potency, µM (highest dose often 46.2 µM), usual class: inhibitors. 420,000 compounds, 12% hits; note: nearly all actives have a fitted effect of over 55% in size
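Chicken DT40 Tdp1-/- cells stably complemented with human TDP1 were seeded at 400 cells/well in medium containing 20 nM camptothecin, exposed to pin-transferred compounds, and grown at 37 °C for at least 48 hr. Viability was read as ATP luminescence.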
DT40 TDP1 no CPT: qHTS for Inhibitors of human tyrosyl-DNA phosphodiesterase 1 (TDP1): qHTS in cells in absence of CPT | Potency, µM (top dose mostly 46.2 µM), actives largely listed as inhibitors | 420,000 compounds, 15% hits | DT40 Tdp1-/- hTDP1 cells, no CPT, ATP luminescence, 48 h; note: nearly all actives have a fitted effect of over 55% in size
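Stably hTDP1-transfected Tdp1-null chicken DT40 cells were treated with library compounds minus camptothecin and grown for at least 48 hr at 37 °C, after which cellular ATP was quantified by luminescence.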
KB-3-1 tox: kills parental KB-3-1 adenocarcinoma cells | KB-3-1 viability, CellTiter-Glo ATP luminescence, 72 h | Potency, µM (series often up to 46.1 µM), actives largely listed as cytotoxic | 400,000 compounds, 1.4% hits | AID 1347075; note: nearly all actives have a fitted effect of over 60% in size
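Cytotoxicity measured as CellTiter-Glo luminescence after 72 h at 37 C. Compound titrations were pinned onto drug-naive KB-3-1 parental adenocarcinoma cells grown in DMEM with 10% FBS, and normalized data fitted to concentration-response curves.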
HT1080 IDH1KD tx: kills HT-1080 cells with IDH1 knockdown; HT-1080 IDH1 knockdown viability, ATP luminescence, 48 h; Potency, µM (highest dose often 46.1 µM), most hits filed as cytotoxic; 360,000 compounds, 2% hits; AID 686971
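Assay cells: HT-1080 with IDH1 knockdown, 750 per well, RPMI/5% FBS. Exposure: 48 h at 37 °C following 2 h pre-incubation. Read: CellTiter-Glo luminescence; fitted concentration-response, curve class assigned.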
HT1080NT lethal: kills 2HG-producing HT-1080-NT fibrosarcoma cells. 360,000 compounds, 1.6% hits. HT-1080-NT fibrosarcoma viability, CellTiter-Glo ATP luminescence, 48 h. Potency, µM (doses to about 46.1 µM), most hits filed as cytotoxic;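 note: NT is the 2HG producing partner of a matched IDH1 knockdown line; nearly all actives have a fitted effect of over 55% in size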
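Fibrosarcoma NT cells, 750 per well in 5% FBS RPMI, were exposed to compound for 48 hours. Viability: CellTiter-Glo luminescence.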
Each line names hits and unclear results; the compound was inactive in the other large screens. Compounds with a hit are over-represented: about 19% of the library has one in this group of screens. Calls come from the whole dose curve; as a rule, active = well fitted curve in the direction sought with a large enough effect; inconclusive = small, poorly fitted or top-dose-only effect, or another doubt; inactive = no such curve, though single readings can be large; an effect the other way counts as inactive or inconclusive.

CCn1c(=O)c(C(=O)CN2CCN(S(=O)(=O)c3cc(C)ccc3C)CC2)c(N)n(Cc2ccccc2)c1=O	KB-V1 MDR tox inconclusive, TDP1 cell CPT 10.3µM, DT40 TDP1 no CPT 16.4µM
COc1ccccc1OCCC(=O)N1CCN(c2ccccc2OC)CC1	TDP1 cell CPT inconclusive, DT40 TDP1 no CPT inconclusive
COCCCNC(=O)C[C@H]1C[C@H](C(=O)N2CCCCC2)[C@@]2(C)c3[nH]c4cc(-c5ccco5)ccc4c3CCN2C1=O	TDP1 cell CPT 16.4µM, DT40 TDP1 no CPT inconclusive
Fc1ccccc1COc1ccc(Br)cc1CNCc1ccncc1	KB-V1 MDR tox inconclusive, TDP1 cell CPT inconclusive, DT40 TDP1 no CPT inconclusive, KB-3-1 tox inconclusive, HT1080 IDH1KD tx inconclusive
CCOC(=O)CC(=O)c1[nH]c(C)c(C(=O)OCC)c1C	none
O=C(NNS(=O)(=O)c1ccccc1Cl)c1nn(-c2ccc(F)cc2)ccc1=O	none
COc1cc(CNn2c(C)n[nH]c2=S)cc(Br)c1OCc1ccc(F)cc1	none
CCOC(=O)Cc1csc(NC(=O)Nc2cccc(Cl)c2)n1	KB-V1 MDR tox 15µM, TDP1 cell CPT inconclusive, DT40 TDP1 no CPT inconclusive, HT1080 IDH1KD tx inconclusive
CCC(=O)N1c2ccccc2CC1C(=O)NCCN1CCN(c2cccc(C(F)(F)F)c2)CC1 (centres undefined)	TDP1 cell CPT 16.4µM, DT40 TDP1 no CPT 29.1µM (no result: HT1080 IDH1KD tx, HT1080NT lethal)
Cc1ccccc1N(C(=O)CS(=O)CC(=O)Nc1ccc(F)cc1)C(C)C(=O)NC(C)(C)C (centres undefined)	HT1080 IDH1KD tx inconclusive
CC(=O)OCC(OC(C)=O)C(OC(C)=O)C(OC(C)=O)C(=O)Nc1cccc(C)c1 (centres undefined)	KB-3-1 tox inconclusive
O=C(NCCC1=CCCCC1)C1CCN(C(=O)Cc2ccccc2)CC1	KB-V1 MDR tox inconclusive, DT40 TDP1 no CPT inconclusive
CCOC(=O)c1c(-c2cccs2)csc1NC(=O)COC(=O)c1c(C)noc1C	KB-V1 MDR tox 21µM, TDP1 cell CPT inconclusive, DT40 TDP1 no CPT inconclusive
CC(C)c1nc(SCC(=O)Nc2ccc(N3CCOCC3)cc2)c2ccccc2n1	TDP1 cell CPT 14.6µM, DT40 TDP1 no CPT inconclusive
Cc1ccc2cc(C(c3nnnn3C3CCCC3)N(Cc3cccnc3)Cc3ccco3)c(=O)[nH]c2c1 (centres undefined)	KB-V1 MDR tox inconclusive, TDP1 cell CPT inconclusive, DT40 TDP1 no CPT inconclusive, HT1080NT lethal inconclusive
CC[C@]12c3[nH]c4cc(-c5ccco5)ccc4c3CCN1C(=O)[C@@H](CC(=O)NCc1ccc(OC)c(OC)c1)C[C@@H]2C(=O)N1CCN(C(=O)c2ccco2)CC1	TDP1 cell CPT inconclusive, DT40 TDP1 no CPT inconclusive
CC1CCN(C(=O)CSc2nc3c(c(=O)n2C)SC(C)C3)CC1 (centres undefined)	KB-V1 MDR tox inconclusive, TDP1 cell CPT inconclusive, DT40 TDP1 no CPT 21µM
Cc1ccc(NC(=O)NCCCc2ccccc2)cc1	none
O=C(Nc1ccc(NC(=O)c2sc3ccccc3c2Cl)cc1Cl)c1ccco1	TDP1 cell CPT inconclusive, DT40 TDP1 no CPT inconclusive, HT1080 IDH1KD tx inconclusive, HT1080NT lethal inconclusive
Cc1cc2ccccc2n1CCNC(=O)c1ccc(Br)cc1	TDP1 cell CPT inconclusive, DT40 TDP1 no CPT 21µM (no result: HT1080 IDH1KD tx, HT1080NT lethal)
COc1ccc(N(CC(=O)Nc2cc(C)ccc2C)S(=O)(=O)c2c(C)nn(C)c2C)cc1	TDP1 cell CPT inconclusive, DT40 TDP1 no CPT 25.9µM
COc1ccc2c(c1)nc(SCC(=O)c1cccs1)n2C	HT1080 IDH1KD tx inconclusive
O=C(NCCCN1CCCC1=O)c1cc2nc(-c3ccco3)cc(C(F)(F)F)n2n1	KB-V1 MDR tox inconclusive, DT40 TDP1 no CPT inconclusive
CCOC(=O)/C=C1\SCC(=O)N1CC(=O)Nc1ccc(OC)c(OC)c1	none
Cc1ccc(CNC(=O)C(C)n2c(=O)cc(C(F)(F)F)c3c(C)nn(C)c32)cc1 (centres undefined)	TDP1 cell CPT 26µM, DT40 TDP1 no CPT inconclusive (no result: HT1080 IDH1KD tx, HT1080NT lethal)
Cc1ccc(C)c(N2CCN(C(=O)c3ccc4c(=O)n5c(nc4c3)CCCCC5)CC2)c1	TDP1 cell CPT 16.4µM, DT40 TDP1 no CPT 16.4µM, KB-3-1 tox inconclusive
Cc1cccc(OCCCCn2c(C3CC(=O)N(c4ccccc4Cl)C3)nc3ccccc32)c1 (centres undefined)	TDP1 cell CPT 3.7µM, DT40 TDP1 no CPT inconclusive, KB-3-1 tox inconclusive (no result: HT1080 IDH1KD tx, HT1080NT lethal)
CCOC(=O)CSc1nc2ccccc2n1CC(=O)N1CCN(c2ccccc2)CC1	KB-V1 MDR tox 7.3µM
CCC(C)C(=O)Nc1nc2ccc(OC)cc2s1 (centres undefined)	TDP1 cell CPT inconclusive, DT40 TDP1 no CPT 16µM
CCOc1ccccc1N1CC(c2nc3ccccc3n2CCCOc2ccccc2OC)CC1=O (centres undefined)	TDP1 cell CPT inconclusive (no result: HT1080 IDH1KD tx, HT1080NT lethal)
O=C(N/N=C/c1ccncc1)c1cc(C2CC2)nc2ccccc12	DT40 TDP1 no CPT inconclusive
O=C(Nc1nnc(CSCc2ccc(F)cc2)s1)c1cccc([N+](=O)[O-])c1	KB-V1 MDR tox 4.6µM, TDP1 cell CPT inconclusive, DT40 TDP1 no CPT inconclusive, KB-3-1 tox inconclusive
CCC(CN(C)C)Oc1cc(NCc2ccccc2)c2ncn(C(C)C)c2c1 (centres undefined)	TDP1 cell CPT 25.9µM, DT40 TDP1 no CPT inconclusive
Cc1cc(CNC(=O)c2cc(COc3ccc(F)c(F)c3)on2)nn1C	TDP1 cell CPT 15µM, DT40 TDP1 no CPT inconclusive
Cc1ccc(NS(=O)(=O)c2cc(C(=O)O)ccc2Cl)cc1	KB-V1 MDR tox inconclusive, DT40 TDP1 no CPT inconclusive
CCOC(=O)Cn1nc(C)c(NC(=O)COc2ccc([N+](=O)[O-])cc2)c1C	none
